Screens: PubChem BioAssay, National Center for Advancing Translational Sciences (NCATS)
VACV Venus inh: qHTS for Stage-Specific Inhibitors of Vaccinia Orthopoxvirus: Venus Reporter Primary qHTS; Vaccinia virus Venus reporter expression, fluorescence; Potency, µM (highest dose often 36.5 µM), most hits filed as inhibitors; hit rate 0.46% among 330,000; calls by dose curve; tested in A549 cells; note: nearly all actives have a fitted effect of over 30% in size
HCV inh: qHTS Assay for Inhibitors of Hepatitis C Virus (HCV); Huh7.5.1 HCVcc-Cre infection, luciferase reporter, 44 h; Potency, µM (series often up to 41.8 µM), actives largely listed as inhibitors; hit rate 3.4% among 340,000; AID 651820, 2012; active = well fitted inhibition curve with a large enough effect; inconclusive = small, poorly fitted or top-dose-only effect, or another doubt; inactive = no such curve, though single readings can be large or run the other way
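Whole-lifecycle infectious HCVcc-Cre system; cells 1,000/well, compound then virus (~0.5 moi) added 4 h after plating, 44 h culture. Luciferase read 15 sec following 15 min substrate incubation, room temp.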
MARV entry inh: qHTS for inhibitors of binding or entry into cells for Marburg Virus | Marburg virus pseudotyped entry inhibition, cell reporter | Potency, µM (titrated, usually from 37.8 µM), hits mostly inhibitors | hit rate 1.8% among 300,000; calls by dose curve; tested in HEK293 cells
Vaccinia mCherry: qHTS for Stage-Specific Inhibitors of Vaccinia Orthopoxvirus: mCherry Reporter Primary qHTS | Vaccinia virus mCherry reporter infection, fluorescence | Potency, µM (top dose mostly 36.5 µM), actives largely listed as inhibitors | hit rate 0.63% among 310,000 | AID 720579, 2013; calls by dose curve; tested in A549 cells; note: nearly all actives have a fitted effect of over 35% in size
HCMV inh: qHTS Assay for inhibitors of the human cytomegalovirus (HCMV); HFF cells, HCMV-luciferase reporter, 72 h; active compounds read low; activity change, negative = inhibition, % at 57.5 µM; hit rate 4.5% among 410,000; in the data active = activity change below about -60%; inconclusive = no clear call, values can overlap the other calls; inactive = above about -39%
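Two compound doses tested in HFFs infected with HCMV-luciferase, MOI 1 PFU/cell, 72 h at 37C. Lysate luminescence read with OneGlo; data normalized against buffer-only and 10uM Salinomycin inhibitor controls.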
Lassa entry inh: qHTS for Inhibitors of binding or entry into cells for Lassa Virus. Lassa virus pseudotype entry inhibition, cell reporter. Potency, µM (highest dose often 37.9 µM), most hits filed as inhibitors. hit rate 1.2% among 300,000. AID 540256, 2011; calls by dose curve; tested in HEK293 cells; note: nearly all actives have a fitted effect of over 50% in size
Of the large screens only hits and unclear results are named; the others gave an inactive call; ! = not confirmed by another sample. Most compounds without a hit are left out; they make up all but 7.8% or so of the library.

CCC(=O)N(CCCN(C)C)c1nc(-c2cc(OC)ccc2OC)cs1	HCV inh 5.62µM, MARV entry inh inconclusive (no result: VACV Venus inh, Vaccinia mCherry)
FC(F)(F)c1cc(Cl)c2nc(-c3ccco3)c(Cc3ccccc3C(F)(F)F)n2c1	HCMV inh -66.0 (no result: HCV inh, MARV entry inh, Lassa entry inh)
COc1ccc(CNC(=O)CCNC(=O)c2ccc(C(C)(C)C)cc2)cc1OC	HCMV inh inconclusive
NCc1ccccc1Sc1ccccc1CO	none (no result: VACV Venus inh, HCV inh, MARV entry inh, Vaccinia mCherry, Lassa entry inh)
CCCCCCN1C[C@@H](n2cc(COC(=O)c3ccccc3)nn2)[C@H](O)C[C@@H]1c1ccc(C)cc1	VACV Venus inh inconclusive, Vaccinia mCherry inconclusive, HCMV inh -89 (no result: HCV inh, MARV entry inh, Lassa entry inh)
CC(=O)Nc1ccc(C(=O)Nc2cc(C(F)(F)F)ccc2-n2cnc3ccccc32)cc1	MARV entry inh inconclusive
CCn1cc(C(=O)NCc2ccccc2Cl)c(=O)c2cc(S(=O)(=O)N3CCCCC3)ccc21	none (no result: HCV inh)
CC[n+]1c(/C=C/N(C)c2ccccc2)oc2ccccc21	HCV inh inconclusive, MARV entry inh inconclusive, HCMV inh -97, Lassa entry inh inconclusive
CN1CCN(CC(O)COC(c2ccc(Cl)cc2)c2ccc(Cl)cc2)CC1 (stereo not given)	HCV inh 5.01µM, HCMV inh -80.4 (no result: VACV Venus inh, MARV entry inh, Vaccinia mCherry, Lassa entry inh)
CCOc1ccc(C2NC(=O)NC(C)=C2C(=O)OCc2ccccc2)cc1 (stereo not given)	none
O=C(COc1ccccc1)NC1CC(=O)N(c2ccc3c(c2)OCCO3)C1 (stereo not given)	none (no result: HCV inh, MARV entry inh)
COc1ccccc1CNC(=O)CCC1N=C2c3ccccc3N=C(SCc3cccc(Cl)c3)N2C1=O (stereo not given)	VACV Venus inh inconclusive, Vaccinia mCherry 4µM, Lassa entry inh inconclusive (no result: HCV inh)
Cc1c(Cl)cccc1NC(=O)Cn1c(=O)n(Cc2ccco2)c(=O)c2oc3ccccc3c21	none (no result: HCV inh, MARV entry inh)
CCCN(CCC)c1ccc(/C=C/c2sc3ccccc3[n+]2CCCCI)cc1	none (no result: HCV inh, MARV entry inh, HCMV inh, Lassa entry inh)
CCC1CCCCN1C(=O)C1CC(c2cc(Cl)c(OC)cc2OC)=NO1 (stereo not given)	none
Cc1ccc(-c2nn(-c3ccccc3)cc2C(=O)N2CCN(c3ccccn3)CC2)cc1	VACV Venus inh inconclusive, HCV inh 11µM, MARV entry inh inconclusive
CCc1ccc(NC(=O)C2CCC(CNS(=O)(=O)c3ccc4c(c3)C(C)(C)C(=O)N4C)CC2)cc1 (stereo not given)	none (no result: HCV inh, MARV entry inh)
C[C@H]1[C@@H](NC(=O)Nc2ccc(F)cc2)CC[C@@]23CCCN2C(=O)CCC[C@@H]13	none (no result: VACV Venus inh, HCV inh, MARV entry inh, Vaccinia mCherry, Lassa entry inh)
CN(C(=O)COc1ccccc1C(=O)Nc1ccccc1)c1ccccc1	none (no result: HCV inh, MARV entry inh, HCMV inh, Lassa entry inh)
Cc1cccc(C)c1Nc1sc(C(=O)c2ccccc2)c(N)c1S(=O)(=O)c1ccccc1	HCMV inh -61.6, Lassa entry inh inconclusive (no result: HCV inh, MARV entry inh)
O=C(NNC(=S)NC(=O)c1ccc(Br)cc1)c1ccc([N+](=O)[O-])cc1	none (no result: VACV Venus inh, MARV entry inh, Vaccinia mCherry, Lassa entry inh)
COc1cccc(C2C(C#N)=C(N)OC3=C2C(=O)CC(c2ccco2)C3)c1OCc1ccc(F)cc1 (stereo not given)	HCV inh inconclusive, MARV entry inh 16µM!, Lassa entry inh inconclusive
O=C(NCCc1ccccn1)c1cnn(-c2ncc3c(n2)-c2ccccc2CC3)c1C1CC1	none (no result: HCV inh, MARV entry inh, HCMV inh, Lassa entry inh)
CN(C(=S)NC(=O)C12CC3CC(CC(C3)C1)C2)c1ccc(O)cc1	HCMV inh -61 (no result: VACV Venus inh, MARV entry inh, Vaccinia mCherry, Lassa entry inh)
CCCn1nc(NC(=O)c2cccs2)c2cc3cc(OC)ccc3nc21	HCV inh 10µM, Vaccinia mCherry inconclusive, Lassa entry inh inconclusive
CCN(CC)CCn1c2ccccc2c2nc3ccc([N+](=O)[O-])cc3cc21	HCV inh inconclusive, MARV entry inh inconclusive, HCMV inh -98, Lassa entry inh inconclusive
CCn1c(C)c(C(C)=O)c(N2CCN(C(c3ccccc3)c3ccccc3)CC2)nc1=S	HCV inh 6.31µM, MARV entry inh inconclusive, Lassa entry inh inconclusive
C=CC[C@@H]1C=C[C@H](ON=C[C@@H](N[S+](=O)([O-])c2ccc(C)cc2)[C@H](C)C=CCC(=O)OC)[C@H](CO)O1	none (no result: VACV Venus inh, HCV inh, Vaccinia mCherry, HCMV inh, Lassa entry inh)
CCN(CC)S(=O)(=O)c1ccc(S(=O)(=O)N2CCCC(C(=O)NC3CC3)C2)cc1 (stereo not given)	MARV entry inh inconclusive, HCMV inh -83
COc1ccc2[nH]c(C(=O)N/N=C/c3ccc(O)cc3O)cc2c1	VACV Venus inh inconclusive, HCV inh inconclusive, Vaccinia mCherry inconclusive, HCMV inh -90 (no result: MARV entry inh, Lassa entry inh)
C=C1CCC[C@]2(C)C[C@H]3OC(=O)C(CNC(C)CC)[C@H]3CC12 (stereo not given in full)	none (no result: VACV Venus inh, MARV entry inh, Vaccinia mCherry, Lassa entry inh)
Brc1ccc(OCc2ccccc2)c(CNCc2ccncc2)c1	HCV inh 10µM, Lassa entry inh inconclusive (no result: VACV Venus inh, Vaccinia mCherry)
Cc1ccc(C)c(N2CCN(S(=O)(=O)c3cc(C(=O)Nc4ccccc4C(F)(F)F)ccc3F)CC2)c1	none (no result: HCV inh, MARV entry inh)
Cc1ccc(-c2nc3c4cnn(-c5cc(Cl)ccc5Cl)c4ncn3n2)cc1	MARV entry inh inconclusive (no result: HCV inh)
O=C(O)c1ccc(-c2cccc([N+](=O)[O-])c2)o1	none (no result: MARV entry inh, Lassa entry inh)
CCCCNc1nc2c(c(=O)n(Cc3ccc(Cl)cc3)c(=O)n2C)n1C	MARV entry inh inconclusive (no result: HCV inh)
O=C(N/N=C/c1cc(Br)c(Br)s1)c1ccncc1	VACV Venus inh inconclusive, HCV inh inconclusive, MARV entry inh inconclusive, Vaccinia mCherry inconclusive, HCMV inh -90, Lassa entry inh 10µM
COc1cc(C(=O)Nc2ccc(NC(=O)c3cccc(Cl)c3)nc2)cc(OC)c1OC	HCV inh 4µM, MARV entry inh inconclusive, Vaccinia mCherry inconclusive, Lassa entry inh inconclusive
O=C(CCCn1c2ccccc2c(=O)c2ccccc21)Nc1cccc(Cl)c1	HCMV inh -67, Lassa entry inh inconclusive (no result: HCV inh, MARV entry inh)
O=C(CN1CCC(c2nc3ccccc3s2)CC1)NCc1cccs1	VACV Venus inh inconclusive, HCV inh 3.2µM, MARV entry inh inconclusive, HCMV inh -94, Lassa entry inh inconclusive
COc1ccc(C2CC(=O)C3=C(C2)NC(C)=C(C#N)C3c2ccc(N(C)C)cc2)cc1 (stereo not given)	MARV entry inh inconclusive, Lassa entry inh 13µM (no result: Vaccinia mCherry)
S=C(N/N=C/c1ccccc1Cl)Nc1cccc(Cl)c1Cl	HCMV inh -65.2 (no result: VACV Venus inh, MARV entry inh, Vaccinia mCherry, Lassa entry inh)
C[C@@H]1C[C@](C)(C(=O)c2ccco2)C=C1c1ccco1	none (no result: VACV Venus inh, HCV inh, Vaccinia mCherry, HCMV inh, Lassa entry inh)
Cc1cn(CC(=O)NCCc2ccccn2)c(=O)[nH]c1=O	HCV inh 2.82µM (no result: MARV entry inh, Lassa entry inh)
CCOC(=O)c1c(C)oc2cc(Cl)c(O)c(CN(C)C)c12	HCV inh inconclusive
Cc1ccc(CNC(=O)c2ccc(COc3ccccc3)cc2)cc1	HCMV inh -63, Lassa entry inh inconclusive
CCOc1cccc(C(=O)NC(=S)Nc2ccc(N3CCCC3)cc2)c1	none (no result: Vaccinia mCherry)
Cc1nc2nc[nH]n2c(=O)c1NS(=O)(=O)c1ccc(Br)cc1	none (no result: HCV inh)
